Data on 32 compounds can be found in the supplement of paper PMC13380429.

SMILES strings stand for the structures.

For experiment [1], the system named is Vero E6 infected with SARS-CoV-2. Nature of the experiment: morphology score (similarity to uninfected cells); higher = more like uninfected cells. To be noted: 24 h.
Experiment [2] has the same test system. Nature of the experiment: SARS-CoV-2 infection rate relative to infected DMSO; higher = more infection, active = 60 or less. To be noted: 24 h.

With `O=C1NC(=O)[C@@H](c2cn3c4c(cccc24)CCC3)[C@@H]1c1c[nH]c2ccccc12` [tivantinib] (10 µM), the morphology score in experiment [1] was -0.141. Also, the SARS-CoV-2 infection rate in experiment [2] is 107% (inactive).

In experiment [1], `CN1C(CCl)Nc2cc(Cl)c(S(N)(=O)=O)cc2S1(=O)=O` (centres undefined) [methyclothiazide] (10 µM) yielded a morphology score of 0.0153. For the same compound, the SARS-CoV-2 infection rate in experiment [2] was 104% (inactive).

Compound `Cc1cc(C(=O)Nc2cccc(C(=O)Nc3cccc(C(F)(F)F)c3)c2)on1` (10 µM) showed a morphology score in experiment [1] of -0.209. Besides, the SARS-CoV-2 infection rate in experiment [2] is 115% (inactive).

In experiment [1], `CC/C(=C(\c1ccc(O)cc1)c1ccc(OCCN(C)C)cc1)c1ccccc1` [afimoxifene] (10 µM) yielded a morphology score of 0.801. Also, the SARS-CoV-2 infection rate in experiment [2] was 27.5% (active).

In turn, `O=C(/C=C/c1ccc(O)cc1)c1ccc(O)cc1O` [isoliquiritigenin] (10 µM) yielded a morphology score in experiment [1] of 0.403. In addition, the SARS-CoV-2 infection rate in experiment [2] was 103% (inactive).

Regarding `COc1ccc(C2(CNC(=O)c3ccc(NC(=O)c4ccco4)cc3)CCOCC2)cc1` (0.833333 µM), the morphology score in experiment [1] is 0.269. For the same compound, in experiment [2], the SARS-CoV-2 infection rate is 93% (inactive).

Compound `Nc1cccc2c1C(=O)N(C1CCC(=O)NC1=O)C2=O` (centres undefined) [pomalidomide] (10 µM) had a morphology score in experiment [1] of -0.074. Further, the SARS-CoV-2 infection rate in experiment [2] is 108% (inactive).

For the compound `COc1cc(N)c(Cl)cc1C(=O)NC1CN2CCC1CC2` (centres undefined) [zacopride] (10 µM), the morphology score in experiment [1] came to 0.169. Also, the SARS-CoV-2 infection rate in experiment [2] is 89% (inactive).

In experiment [1], `N[C@@H](C[C@@H](F)C(=O)O)C(=O)O` (10 µM) yielded a morphology score of 0.0323. Further, the SARS-CoV-2 infection rate in experiment [2] is 110% (inactive).

`Cc1cc(C(=O)N2Cc3cnn(C)c3Nc3ccccc32)ccc1CNC(=O)N1CCC[C@H]1C(=S)N1CCCN(C)CC1` (10 µM) returned a morphology score in experiment [1] of 0.0545. In experiment [2], the SARS-CoV-2 infection rate was 110% (inactive).

For the compound `COc1cc2nc(N3CCN(C(=O)c4ccco4)CC3)nc(N)c2cc1OC` [prazosin] (10 µM), the morphology score in experiment [1] is -0.0585. The SARS-CoV-2 infection rate in experiment [2] is 107% (inactive).

In experiment [1], `CN(CCOc1ccc(-c2ccc3c(c2)OCO3)cc1C(C)(C)C)CC(=O)O` (10 µM) displayed a morphology score of -0.0713. For the same compound, in experiment [2], the SARS-CoV-2 infection rate is 102% (inactive).

`COc1ccc(Nc2ccn(-c3ccccc3)n2)cc1` (10 µM): the morphology score in experiment [1] is 0.166. Besides, the SARS-CoV-2 infection rate in experiment [2] was 87.5% (inactive).

`Nc1nc(N)nc(-c2cc(Cl)ccc2Cl)n1` [irsogladine] (10 µM) displayed a morphology score in experiment [1] of 0.168. For the same compound, the SARS-CoV-2 infection rate in experiment [2] was 94.5% (inactive).

`N[C@@H](Cc1c[nH]c2ccccc12)C(=O)O` [tryptophan] (10 µM): the morphology score in experiment [1] is -0.124. For the same compound, the SARS-CoV-2 infection rate in experiment [2] was 100% (inactive).

The compound `O=C(O)COc1ccc(/C=C2\SC(=O)NC2=O)cc1` (10 µM) showed a morphology score in experiment [1] of 0.0392. Further, in experiment [2], the SARS-CoV-2 infection rate is 97% (inactive).

In experiment [1], `O=C(Nc1cccc(Cl)c1)Nc1ncc(CCNc2ncnc3ccsc23)s1` (10 µM) yielded a morphology score of 0.393. Also, the SARS-CoV-2 infection rate in experiment [2] is 80% (inactive).

In the case of `O=c1oc2ccccc2c(O)c1Cc1c(O)c2ccccc2oc1=O` [dicoumarol] (10 µM), the morphology score in experiment [1] was 0.0403. Moreover, the SARS-CoV-2 infection rate in experiment [2] is 108% (inactive).

For the compound `CC(=O)N(c1onc(C)c1C)S(=O)(=O)c1ccc(N)cc1` [sulfisoxazole-acetyl] (10 µM), the morphology score in experiment [1] came out at 0.179. The SARS-CoV-2 infection rate in experiment [2] is 91% (inactive).

The compound `NC(=O)c1[nH]cnc1O` (10 µM) came in with a morphology score in experiment [1] of -0.0334. The SARS-CoV-2 infection rate in experiment [2] was 107% (inactive).

Consider `N=C(N)NC(=N)Nc1cccc(Cl)c1` [m-chlorophenylbiguanide] (10 µM), for which the morphology score in experiment [1] was -0.0474. The SARS-CoV-2 infection rate in experiment [2] is 108% (inactive).

`O=C1CCC2CCC(=O)N12` [rolziracetam] (10 µM) came in with a morphology score in experiment [1] of -0.0425. In addition, in experiment [2], the SARS-CoV-2 infection rate was 106% (inactive).

Compound `COc1ccc(O)c(C(C)(C)C)c1.COc1ccc(O)cc1C(C)(C)C` [butylated-hydroxyanisole] (10 µM) displayed a morphology score in experiment [1] of -0.127. The SARS-CoV-2 infection rate in experiment [2] is 116% (inactive).

As to `COc1ccc(-c2ccc3ncc4c(c3c2)n(-c2ccc(N3CCNCC3)c(C(F)(F)F)c2)c(=O)n4C)cn1` (0.833333 µM), the morphology score in experiment [1] is 0.115. In addition, in experiment [2], the SARS-CoV-2 infection rate is 104% (inactive).

In experiment [1], `C=C1/C(=C\C=C2/CCC[C@]3(C)[C@@H]([C@H](C)/C=C/[C@H](C)C(C)C)CC[C@@H]23)C[C@@H](O)C[C@@H]1O` [doxercalciferol] (10 µM) yielded a morphology score of -0.0772. Also, the SARS-CoV-2 infection rate in experiment [2] is 106% (inactive).

As for `C[C@]12CCC(=O)C=C1CC[C@@H]1[C@@H]2C(=O)C[C@]2(C)C(=O)CC[C@@H]12` [adrenosterone] (10 µM), in experiment [1], the morphology score was -0.109. Besides, in experiment [2], the SARS-CoV-2 infection rate was 97.5% (inactive).

`C#Cc1cccc2c1c(C(=O)c1ccc(Cn3c(C)nc4cnccc43)c(F)c1)cn2C(=O)N(C)C` (10 µM) showed a morphology score in experiment [1] of 0.159. Further, the SARS-CoV-2 infection rate in experiment [2] is 106% (inactive).

For the compound `COc1cccc(N(C)C(=S)Oc2ccc3c(c2)CCCC3)n1` [liranaftate] (10 µM), the morphology score in experiment [1] is 0.341. The SARS-CoV-2 infection rate in experiment [2] was 94% (inactive).

As for `Oc1cc(O)cc(/C=C/c2ccc(O)c(O)c2)c1` [piceatannol] (10 µM), the morphology score in experiment [1] is -0.206. Moreover, the SARS-CoV-2 infection rate in experiment [2] was 112% (inactive).

In experiment [1], `CC(ONC(=O)c1cc(C(F)(F)F)cc(C(F)(F)F)c1)C(=O)Nc1ccc(Cl)cc1` (centres undefined) (10 µM) yielded a morphology score of 0.227. The SARS-CoV-2 infection rate in experiment [2] is 89.5% (inactive).

As to `C=CCN1C[C@H](C)N([C@H](c2ccc(C(=O)N(CC)CC)cc2)c2cccc(O)c2)C[C@H]1C` (10 µM), the morphology score in experiment [1] is 0.1. Moreover, the SARS-CoV-2 infection rate in experiment [2] was 105% (inactive).

`CC1(C)C(=O)N(CCN2CCC(C(=O)c3ccc(F)cc3)CC2)c2ccccc21` (10 µM) showed a morphology score in experiment [1] of -0.158. Moreover, the SARS-CoV-2 infection rate in experiment [2] was 110% (inactive).
